Assay [1] deals with Tyrosine-protein kinase SYK (Homo sapiens) (UniProt P43405). The following applies: at 10 µM.
The target in assay [2] is T1, Serine/threonine-protein kinase TAO1 (Homo sapiens) (UniProt Q7L7X3).
T1 sequence (whole entry): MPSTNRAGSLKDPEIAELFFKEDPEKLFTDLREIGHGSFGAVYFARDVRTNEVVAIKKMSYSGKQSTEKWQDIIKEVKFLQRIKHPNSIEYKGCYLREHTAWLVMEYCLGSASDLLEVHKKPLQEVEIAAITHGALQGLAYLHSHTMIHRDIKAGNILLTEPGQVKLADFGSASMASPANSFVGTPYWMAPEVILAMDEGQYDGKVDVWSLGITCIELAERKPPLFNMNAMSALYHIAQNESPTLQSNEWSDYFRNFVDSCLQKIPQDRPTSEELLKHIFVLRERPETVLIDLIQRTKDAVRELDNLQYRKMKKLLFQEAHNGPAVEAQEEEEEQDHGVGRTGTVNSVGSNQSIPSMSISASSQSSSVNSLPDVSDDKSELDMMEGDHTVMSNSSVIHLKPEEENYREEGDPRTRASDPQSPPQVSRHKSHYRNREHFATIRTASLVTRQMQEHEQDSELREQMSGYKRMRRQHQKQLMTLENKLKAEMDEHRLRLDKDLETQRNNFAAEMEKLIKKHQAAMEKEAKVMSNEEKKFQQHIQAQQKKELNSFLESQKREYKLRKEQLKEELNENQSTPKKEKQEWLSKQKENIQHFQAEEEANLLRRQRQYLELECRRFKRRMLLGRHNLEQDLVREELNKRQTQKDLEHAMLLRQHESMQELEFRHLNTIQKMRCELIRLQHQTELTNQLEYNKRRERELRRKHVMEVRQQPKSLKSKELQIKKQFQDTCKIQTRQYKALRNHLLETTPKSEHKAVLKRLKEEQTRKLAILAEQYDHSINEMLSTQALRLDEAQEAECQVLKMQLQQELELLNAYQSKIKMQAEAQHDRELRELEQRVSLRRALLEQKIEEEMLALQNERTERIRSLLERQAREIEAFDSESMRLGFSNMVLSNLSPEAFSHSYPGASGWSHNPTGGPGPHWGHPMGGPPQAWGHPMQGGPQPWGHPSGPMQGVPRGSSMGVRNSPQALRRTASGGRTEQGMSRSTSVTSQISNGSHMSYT
Conditions: at 10 µM.

Assay [3] addresses T2, Serine/threonine-protein kinase TAO3 (Homo sapiens) (UniProt Q9H2K8).
T2 sequence (whole entry): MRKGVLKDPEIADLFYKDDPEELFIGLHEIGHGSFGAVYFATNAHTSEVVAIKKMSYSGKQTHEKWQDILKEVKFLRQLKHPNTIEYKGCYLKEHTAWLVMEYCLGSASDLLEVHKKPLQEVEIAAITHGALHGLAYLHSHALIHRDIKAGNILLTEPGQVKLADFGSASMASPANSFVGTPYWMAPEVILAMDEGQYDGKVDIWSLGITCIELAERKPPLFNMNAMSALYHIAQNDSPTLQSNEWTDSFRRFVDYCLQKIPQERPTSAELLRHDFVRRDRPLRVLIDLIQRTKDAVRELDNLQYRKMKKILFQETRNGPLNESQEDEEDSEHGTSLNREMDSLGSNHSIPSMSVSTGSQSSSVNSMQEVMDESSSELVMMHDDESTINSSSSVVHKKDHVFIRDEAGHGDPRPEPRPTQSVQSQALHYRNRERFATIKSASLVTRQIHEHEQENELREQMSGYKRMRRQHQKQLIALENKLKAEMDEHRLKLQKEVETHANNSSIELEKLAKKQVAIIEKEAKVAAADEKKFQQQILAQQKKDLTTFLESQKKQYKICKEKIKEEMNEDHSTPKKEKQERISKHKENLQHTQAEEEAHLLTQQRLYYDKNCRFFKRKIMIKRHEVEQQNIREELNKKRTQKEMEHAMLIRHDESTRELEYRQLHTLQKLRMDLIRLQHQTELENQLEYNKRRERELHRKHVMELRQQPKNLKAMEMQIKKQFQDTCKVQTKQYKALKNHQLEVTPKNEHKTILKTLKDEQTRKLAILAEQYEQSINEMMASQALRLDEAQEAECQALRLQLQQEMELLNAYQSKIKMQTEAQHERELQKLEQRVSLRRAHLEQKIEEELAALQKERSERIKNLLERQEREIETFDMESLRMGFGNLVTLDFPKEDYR
Conditions: at 10 µM.

Assay [4] has as its target T3, Serine/threonine-protein kinase TBK1 (Homo sapiens) (UniProt Q9UHD2).
T3 sequence (whole entry): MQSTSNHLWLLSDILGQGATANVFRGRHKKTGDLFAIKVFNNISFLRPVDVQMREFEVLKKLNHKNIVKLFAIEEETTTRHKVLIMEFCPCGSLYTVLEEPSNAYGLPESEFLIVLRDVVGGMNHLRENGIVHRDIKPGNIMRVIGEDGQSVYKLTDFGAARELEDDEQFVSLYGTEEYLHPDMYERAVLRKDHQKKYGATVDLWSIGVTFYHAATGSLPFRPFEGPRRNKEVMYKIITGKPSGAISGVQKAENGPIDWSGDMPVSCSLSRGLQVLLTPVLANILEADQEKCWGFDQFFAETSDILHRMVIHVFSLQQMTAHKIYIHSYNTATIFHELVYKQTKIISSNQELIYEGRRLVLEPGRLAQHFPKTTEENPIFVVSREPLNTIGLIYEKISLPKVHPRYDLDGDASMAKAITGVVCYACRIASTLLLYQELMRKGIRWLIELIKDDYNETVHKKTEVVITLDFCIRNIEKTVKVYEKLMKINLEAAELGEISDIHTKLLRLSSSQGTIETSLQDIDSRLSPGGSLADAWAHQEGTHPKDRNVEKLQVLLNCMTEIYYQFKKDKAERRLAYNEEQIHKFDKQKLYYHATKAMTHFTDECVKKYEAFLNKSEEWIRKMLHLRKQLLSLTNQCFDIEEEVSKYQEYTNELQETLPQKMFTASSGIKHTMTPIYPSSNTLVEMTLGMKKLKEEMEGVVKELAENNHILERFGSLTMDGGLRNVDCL
Conditions: at 1 µM.

For assay [5], the target named is T3, Serine/threonine-protein kinase TBK1 (Homo sapiens). Conditions: at 10 µM.
For assay [6], the target named is T4, TGF-beta receptor type-1 (Homo sapiens) (UniProt P36897).
T4 sequence (whole entry): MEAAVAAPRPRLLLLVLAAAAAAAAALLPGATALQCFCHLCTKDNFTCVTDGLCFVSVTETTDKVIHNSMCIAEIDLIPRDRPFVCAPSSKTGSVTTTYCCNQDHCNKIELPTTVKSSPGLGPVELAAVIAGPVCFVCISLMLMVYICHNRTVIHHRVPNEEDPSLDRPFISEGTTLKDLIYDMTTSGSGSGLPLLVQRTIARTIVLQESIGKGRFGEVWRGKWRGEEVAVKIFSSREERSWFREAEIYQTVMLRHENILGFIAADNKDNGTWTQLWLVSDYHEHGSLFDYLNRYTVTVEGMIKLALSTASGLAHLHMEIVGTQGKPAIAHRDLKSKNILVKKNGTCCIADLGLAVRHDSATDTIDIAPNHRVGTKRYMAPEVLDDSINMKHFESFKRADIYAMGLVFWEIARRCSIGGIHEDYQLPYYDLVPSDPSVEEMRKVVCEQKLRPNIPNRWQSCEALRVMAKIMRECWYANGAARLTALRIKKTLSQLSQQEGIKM
Conditions: at 1 µM.

Assay [7] addresses T4, TGF-beta receptor type-1 (Homo sapiens). Conditions: at 10 µM.

The structures appear in SMILES notation.

This note sets out measurements from ChEMBL document CHEMBL2218924, “A broad activity screen in support of a chemogenomic map for kinase signalling research and drug discovery” (Biochem J, 2013).

Usually residual activity stands for what remains of the control signal, in per cent. High values mean a small loss of activity, low ones a large loss of activity.

For the compound `Oc1cccc(-c2nc(N3CCOCC3)c3oc4ncccc4c3n2)c1`, the residual activity in assay [1] was 94%; in assay [2], 94%; in assay [3] it was 93%; in assay [4] it was 82%; in assay [5], 67%; in assay [6] it was 82%. For the same compound, the residual activity in assay [7] stood at 91%.
